Only some compounds are listed: those with a hit (about 2.8% of all), similar ones and a draw of the others.
HEK293 viab – cell viability loss counter-screen; HEK-293-SNCA-luc viability, GF-AFC fluorescence, 24 h; Potency, µM (doses to about 57.1 µM), for inactives: at the top dose activity change, negative = cytotoxicity, hits mostly cytotoxic; hit rate 0.12% among 150,000; AID 1671193;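 further: potency means the concentration at half of the fitted maximal effect; 0% = DMSO-treated cells and -100% = medium-only wells without cells; nearly all actives have a fitted effect of over 30% in size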
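Cytotoxicity counterscreen: after 24 h compound treatment of genome-edited SNCA-luciferase HEK-293 cells, live-cell protease substrate GF-AFC read by fluorescence after 30 min; activity scaled between DMSO (0%) and medium-only (-100%), curves Hill-fitted.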
SNCA expr inh – SNCA gene expression inhibition; hit rate 0.17% among 140,000; HEK-293 SNCA-luciferase knock-in, luminescence, 24 h; Potency, µM (top dose mostly 57.2 µM), inactives show top-dose activity change, negative = inhibition, most hits filed as inhibitors;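 further: potency means the concentration at half of the fitted maximal effect; plate controls were DMSO cells for no effect and cell-free wells for full effect; nearly all actives have a fitted effect of over 45% in size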
KDM5B inh – blocks human KDM5B histone demethylase activity. Potency, µM (highest dose often 57.7 µM), hits mostly inhibitors. Q9UGL1. KDM5B demethylase, FDH-coupled NADH fluorescence (FDH is formaldehyde dehydrogenase). hit rate 2.6% among 220,000. AID 1347165; further: potency means the concentration at half of the fitted maximal effect; 0% is about no effect; nearly all actives have a fitted effect of over 70% in size
Target sequence (Q9UGL1 whole entry, looked up): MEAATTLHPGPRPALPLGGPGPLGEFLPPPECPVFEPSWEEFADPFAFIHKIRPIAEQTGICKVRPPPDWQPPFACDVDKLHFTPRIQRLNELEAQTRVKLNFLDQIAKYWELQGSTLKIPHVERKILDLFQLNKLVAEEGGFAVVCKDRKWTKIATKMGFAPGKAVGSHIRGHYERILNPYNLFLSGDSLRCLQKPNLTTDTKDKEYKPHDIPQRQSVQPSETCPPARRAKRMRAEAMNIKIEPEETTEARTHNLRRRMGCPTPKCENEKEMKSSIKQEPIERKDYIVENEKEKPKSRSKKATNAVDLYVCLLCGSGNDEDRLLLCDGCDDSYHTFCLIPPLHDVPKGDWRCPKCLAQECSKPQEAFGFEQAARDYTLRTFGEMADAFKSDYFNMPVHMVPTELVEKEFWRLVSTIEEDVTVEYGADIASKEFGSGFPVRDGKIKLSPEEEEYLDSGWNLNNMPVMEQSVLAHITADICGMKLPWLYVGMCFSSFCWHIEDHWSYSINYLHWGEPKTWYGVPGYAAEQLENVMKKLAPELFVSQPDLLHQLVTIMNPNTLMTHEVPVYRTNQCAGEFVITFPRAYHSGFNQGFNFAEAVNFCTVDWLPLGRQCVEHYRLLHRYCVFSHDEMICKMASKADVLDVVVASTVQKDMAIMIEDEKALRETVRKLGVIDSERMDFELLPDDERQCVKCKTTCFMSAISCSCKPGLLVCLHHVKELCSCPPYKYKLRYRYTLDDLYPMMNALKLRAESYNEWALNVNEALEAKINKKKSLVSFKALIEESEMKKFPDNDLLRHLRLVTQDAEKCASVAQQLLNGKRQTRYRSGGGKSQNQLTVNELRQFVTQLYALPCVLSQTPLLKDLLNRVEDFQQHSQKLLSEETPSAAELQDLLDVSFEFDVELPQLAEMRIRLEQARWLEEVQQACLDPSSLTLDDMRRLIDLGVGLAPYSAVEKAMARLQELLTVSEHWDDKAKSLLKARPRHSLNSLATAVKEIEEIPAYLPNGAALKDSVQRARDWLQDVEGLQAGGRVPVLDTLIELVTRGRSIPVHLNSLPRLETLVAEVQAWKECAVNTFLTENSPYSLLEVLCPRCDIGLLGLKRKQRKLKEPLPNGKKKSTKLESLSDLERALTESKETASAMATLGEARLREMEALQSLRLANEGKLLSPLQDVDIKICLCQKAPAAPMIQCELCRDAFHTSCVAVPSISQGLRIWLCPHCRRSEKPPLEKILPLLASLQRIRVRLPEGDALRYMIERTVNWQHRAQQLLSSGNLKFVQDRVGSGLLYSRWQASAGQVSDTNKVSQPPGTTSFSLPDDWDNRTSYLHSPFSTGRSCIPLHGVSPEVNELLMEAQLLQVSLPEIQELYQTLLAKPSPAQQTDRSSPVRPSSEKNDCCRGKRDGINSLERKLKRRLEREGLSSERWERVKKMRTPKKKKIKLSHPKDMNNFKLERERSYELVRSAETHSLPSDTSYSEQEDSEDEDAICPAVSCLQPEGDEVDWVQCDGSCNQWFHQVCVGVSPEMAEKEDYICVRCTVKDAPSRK
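Here, H3K4me3 peptide (12.5 µM in substrate mix) is demethylated by KDM5BΔAP, 200 nM final, after 10 min compound exposure. Formaldehyde product is coupled through FDH (0.25 U/mL in mix) to NADH fluorescence; 30-min ΔRFU feeds dose-response curves.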
IP6K1 inhibitor – blocks human inositol hexakisphosphate kinase 1; IP6K1 kinase, ADP-Glo luminescence, 2 h; hits give low values; activity change, % (series mostly up to about 58 µM); hit rate 0.81% among 140,000; in the data active means activity change below about -25%; further: on the % scale 0 is the no-effect control and ±100 the full control effect
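ADP-Glo luminescence measures ADP made by human IP6K1 during a 2 h RT reaction with ATP/IP6 (mix at 1.3 mM/130 uM); top library doses 57.5 and 19.1 uM final.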
* hit, by the source's call; i = inactive; ? = inconclusive; . = no result given; [ ] = another dose, or the depositor's remark. Unless noted, the call rests on the fitted dose curve; in most records, active means well fitted curve in the direction sought with a large enough effect; inconclusive means small, poorly fitted or top-dose-only effect, or another doubt; inactive means no such curve, though single readings can be large; an effect the other way counts as inactive or inconclusive.

SMILES	HEK293 viab	SNCA expr inh	KDM5B inh	IP6K1 inhibitor
O=C(NCc1nnc2cc(-c3nc(C4CC4)no3)ccn12)c1ccc(F)c(F)c1	-4.5%	-2.3%	28.2µM*	22.6
COCCNC(=O)c1cc(-c2cccc(C(F)(F)F)c2)c2cccn2n1	-1.4%	5.0%	.	-5.1
COCCNC(=O)Cn1nc(C)c2sc(-c3ccccc3)nc2c1=O	-3.7%	-4.4%	28.2µM*	13.7
Cc1cc(Cl)ccc1NC(=O)c1ccc(NC(=O)C2=CSCCO2)cc1	.	.	i	.
CN(CC(=O)Nc1cc(C(F)(F)F)ccc1Cl)C1CCc2ccccc21 (stereo not drawn)	.	.	i	.
c1cc(-c2noc([C@@H]3CCCN3Cc3ncc[nH]3)n2)cc(N2CCCC2)n1	0.8%[87.6 µM]	26.4%[87.6 µM]	39.8µM*	17.0
CN1CC2(CCCN(CC3CC3)C2)c2cc(C(=O)Nc3ccn(C)n3)ccc21 (stereo not drawn)	1.5%[87.6 µM]	-7.6%[87.6 µM]	?	38.8
Cc1ccc2nc(CO[C@H]3CN(C4CCCCC4)C[C@H]3F)[nH]c2c1	1.3%[87.6 µM]	-21.7%[87.6 µM]	?	-6.8
CN1C(=O)C(c2ccccc2)CC12CCN(C(=O)CN1CCCC1)CC2 (stereo not drawn)	15.3%	-24.7%	25.1µM*	2.0
CCOC(=O)C1CCC(CNC(=O)N2CCCC2c2ccc(Cl)cc2)CC1 (stereo not drawn)	.	.	i	.
CN(C)c1ccc(-c2nc(C3CCOC3)no2)cc1 (stereo not drawn)	-4.3%	-13.9%	i	-1.8
COc1ccc2[nH]c(C(=O)N3C[C@@H](CO)[C@H](c4ccncc4)C3)cc2c1	-8.1%	-20.7%	31.6µM*	-9.7
CN(C)c1cccc(C(=O)NC2CCN(c3cnn(C)c(=O)c3)CC2)c1	4.5%	217.8%	25.1µM*	16.4
CCC(CC)C(=O)Nc1sc2c(c1C#N)CCCC2	.	.	i	.
O=c1c(-c2cccs2)nc2cnc(N3CCNCC3)nc2n1Cc1cccs1	?	17.8µM*	.	.
COc1ccc(CN2CCOc3nc(-c4ccc(O)c(F)c4)ncc3C2=O)cc1	4.0%[87.6 µM]	-20.1%[87.6 µM]	31.6µM*	9.5
CN1CCOc2c(C(=O)NCc3cccnc3)cc(-c3ccc(CO)cc3)cc21	-11.9%[87.6 µM]	5.0%[87.6 µM]	39.8µM*	-11.1
COCCNC(=O)CCc1cc2cc(OC)ccc2[nH]c1=O	3.4%	-8.6%	31.6µM*	28.2
O=C(Nc1ccc2oc(-c3cccc(F)c3)nc2c1)c1ccc2ccccc2c1	-0.3%	-3.7%	i[11.5 µM]	14.5
CN1CCCC2(C1)CN(Cc1cccnc1)c1ccc(C(=O)NCC3CCCCC3)cc12 (stereo not drawn)	-6.1%[87.6 µM]	?	i	4.0
COc1cccc(CCC(=O)NCc2nnc3ccc(-c4ccccc4)nn23)c1	-2.7%	-20.0%	i	5.5
CN(C)C[C@@H]1CN(c2ncccn2)C[C@H]1NC(=O)c1cccc(Cl)c1	-1.4%	0.2%	28.2µM*	3.3
Cc1cccc(NC(c2cccc(Cl)c2)c2ccc3cccnc3c2O)n1 (stereo not drawn)	-4.0%	8.91µM*	?	-0.4
COc1cc(-c2onc(C)c2C(=O)NCCc2ccc(F)cc2)cc(OC)c1OC	-6.1%	-4.0%	28.2µM*	1.5
CCC(c1cccs1)N1C(=O)[C@H]2CN(CCC(C)C)C[C@H]2C1=O (stereo partly drawn)	?	3.55µM*	i	1.0
SMILES	HEK293 viab	SNCA expr inh	KDM5B inh	IP6K1 inhibitor
CC(=O)N(Cc1ccccc1)Cc1cc2cccc(C)c2[nH]c1=O	.	.	i	.
CCSc1ncc(Cl)c(C(=O)Nc2ccc(S(=O)(=O)N(C)c3ccccc3)cc2)n1	22.4%	?	?	-12.2
Cc1cn2nc(C(=O)Nc3ccc(F)cc3C)cc2c(N2CCSCC2)n1	?	28.4%	25.1µM*	0.0
COc1ccc(-c2ccc3nnc(CNC(=O)C(C)Oc4cccc(Cl)c4)n3n2)cc1 (stereo not drawn)	-13.4%	7.5%	28.2µM*	-0.7
CC1CCCN1C(=O)c1cc(-c2cnn(C(C)C)c2)nc2cc(F)ccc12 (stereo not drawn)	-7.6%	22.6%	28.2µM*	-2.9
O=C(NCc1nnc2cc(-c3nc(C4CC4)no3)ccn12)c1c(F)cccc1F	-2.2%	-13.8%	25.1µM*	13.0
COc1cccc(-c2cc3c(=O)n(CCNC(=O)c4ccccc4Cl)ccn3n2)c1	-8.6%	42.6%	i	-7.9
COc1cccc(Nc2ccc3c(n2)C(C)(C(=O)NCc2ccco2)CN(C)C3)c1 (stereo not drawn)	-9.0%[87.6 µM]	6.2%[87.6 µM]	28.2µM*	-2.2
CN1Cc2ccc(NCc3ccccc3)nc2C(C)(C(=O)NCc2ccc3c(c2)OCO3)C1 (stereo not drawn)	-14.3%	?	?	0.4
Cc1cccc(-c2cccc(NC(=O)C3CCCN(C(=O)c4cccc(C)n4)C3)c2)c1 (stereo not drawn)	-18.3%	84.0%	i	5.5
CCc1nc2c(=O)n(CC(=O)N3CCC(Cc4ccccc4)CC3)nc(C)c2s1	19.0%	-4.1%	i	5.5
O=C1CC2(CCN(CC3CCNC3)C2)Nc2ccccc2N1 (stereo not drawn)	6.1%[87.6 µM]	7.8%[87.6 µM]	112µM*	17.4
COc1ccc(Cl)cc1C(=O)N1CCc2nc3cc(-c4ccccc4)[nH]n3c(=O)c2C1	-10.1%	1.0%	25.1µM*	0.0
COc1cc(/C=C(/C#N)c2nc3ccccc3o2)ccc1O	.	.	i	.
Cc1ccc(C)c(C(=O)CSc2cccc3cccnc23)c1	.	.	i	.
COc1ccccc1-n1cc(-c2ccnc(N3CC(n4cccn4)C3)n2)cn1	2.4%	-12.2%	31.6µM*	18.9
CC(C)c1ccc(/C=N/NC(=O)c2ccncc2)cc1	.	.	i	.
c1ccc(CN2CCC[C@H]2c2nc(-c3ccc(N4CCOCC4)nc3)no2)cc1	-8.5%[87.6 µM]	4.8%[87.6 µM]	31.6µM*	1.1
COc1cc(F)ccc1-c1ccnc2nc(Cc3ccc(F)cc3)nn12	2.4%	-11.1%	28.2µM*	11.7
Cc1cc(C)cc(-c2ccc(CN3CCCC3C(=O)NC3CCCC3)cc2)c1 (stereo not drawn)	-7.9%	?	.	2.5
CN1CCN(c2cc(=O)c3ccnc(-c4cn[nH]c4)c3o2)CC1	5.5%[87.6 µM]	10.1%[87.6 µM]	28.2µM*	-13.9
COc1ccc(C(=O)NCc2nnc3c(-c4nc(C(C)C)no4)cccn23)cc1F	0.0%	-5.2%	31.6µM*	4.4
COc1cccc(C(=O)NC2CCCN(c3ccc4nnc(C)n4n3)C2)c1 (stereo not drawn)	.	.	.	-5.7
COc1cccc(CCNC(=O)c2c(C)noc2-c2ccco2)c1	-17.7%	-5.8%	i	11.1
CC1CCN(C(=O)c2ccc(-c3ccc(N4CCSCC4)nc3)cc2)CC1	?	?	28.2µM*	1.0
CCOc1ccc(NC(=O)C(C#N)=C2CCC(C)CC2)cc1 (stereo not drawn)	.	.	i	.
COc1cc(F)ccc1-c1cc(C(=O)NCc2cccnc2)c2c(c1)ncn2C	-1.6%[87.6 µM]	-7.9%[87.6 µM]	35.5µM*	-3.7
COc1cccc(CNC(=O)C2CCN(C(=O)c3ccc(-c4cccc(OC)c4)cc3)CC2)c1	5.2%[12.5 µM]	-5.8%	.	6.7
CCn1ncc(C(=O)N[C@@H]2CN(c3ccccn3)C[C@H]2CN(C)C)c1C	-12.1%	13.5%	31.6µM*	4.6
